Experimental data reported in PubChem BioAssay (Tox21).
Results filed as inconclusive are left out. Active and inactive are the calls of the source. Calls follow the shape of the full dose curve.

Test: cAMP Responsive Elements (CRE) small molecule agonists, cell-based qHTS assay (AID 1963590)
Conditions: CRE-bla HEK293T, beta-lactamase FRET ratio, 3 h; series mostly up to 92.4 µM; activation: at the top concentration
From the text: U.S. Tox21 Program National Center for Advancing Translational Sciences [NCATS] Division of Preclinical Innovation [DPI] U.S. Environmental Protection Agency [EPA] National Institutes of Environmental Health Sciences [NIEHS] National Toxicology Program [NTP] U.S. Food and Drug Administration [FDA] Tox21 Assay Overview: CREB (cyclic-AMP Responsive Element Binding Protein) is a cellular transcription factor. It binds to certain DNA sequences called cAMP Responsive Elements (CRE) and regulates the transcription of the genes. […] This cell line can be used to find agonists/antagonists of the cyclic AMP signaling pathway. The activation of the report gene under culture conditions can be detected by fluorescence intensity. This cell line has been used to screen the Tox21 10K compound library to identify agonists that induce oxidative stress.
Tox21 Assay Protocol Summary: CRE-bla Hek 293T cells were suspended in assay medium (DMEM containing 10% dialyzed FBS, 0.1 mM NEAA, 1 mM sodium pyruvate and 25 mM HEPES) and dispensed at 2,000 cells/5 uL /well into 1536-well black wall/clear bottom plates using a Multidrop Combi (ThermoFisher Scientific, Waltham, MA) dispenser. After the assay plates were incubated at 37 C/5% CO2 for 18 hrs, 23 nL of compounds dissolved in DMSO, positive controls or DMSO only was transferred to the assay plate by a pintool workstation (Kalypsys, San Diego, CA). After the plates were incubated at 37 C/5% CO2 for 3 hrs, 1 uL of LiveBLAzer B/G FRET substrate (Invitrogen, Carlsbad, CA) was added to each well using Bioraptr Flying Reagent Dispenser (FRD, Aurora Discovery, San Diego, CA). The plates were incubated at room temperature for 2 h.
% is scaled to controls: 0 for no effect and ±100 for the full control effect.

SMILES | activation | Potency
CNC(=O)Oc1ccccc1C(C)C | 0.0828% (inactive) | –
Nc1ccc(Sc2ccc(N)cc2)cc1 | 1.64% (inactive) | –
CC(=O)C(Cl)C(=O)N(C)C (stereo not given) | 2.13% (inactive) | –
C=C(Cl)Cl | 0.252% (inactive) | –
O=c1[nH]c2cc(Cl)ccc2n1C1CCNCC1 | -0.623% [at 42.5 µM] (inactive) | –
C#CC1(O)CCCCC1 | -1.44% (inactive) | –
CCCC[N+]1(C)[C@@H]2CC(OC(=O)[C@H](CO)c3ccccc3)C[C@H]1[C@@H]1O[C@@H]12 (stereo not given in full) | 0.527% [at 42.5 µM] (inactive) | –
Nc1ccc(Cc2ccc(N)c(Cl)c2)cc1Cl | 10.5% (inactive) | –
CN[C@@H](C)[C@H](O)c1ccccc1 | 6.63% [at 42.5 µM] (inactive) | –
COc1ccc(CN2CCNCC2)c(OC)c1OC | -0.0451% [at 42.5 µM] (inactive) | –
ClCCCN1CCN(c2cccc(Cl)c2)CC1 | -2.35% [at 42.5 µM] (inactive) | –
CCOC(=O)C(Cl)C(C)=O (stereo not given) | -0.0448% (inactive) | –
Nc1nc(N)nc(N)n1 | 0.201% (inactive) | –
CC(C)(C)C(O)C(Oc1ccc(-c2ccccc2)cc1)n1cncn1 (stereo not given) | 6.99% (inactive) | –
CCC1CCC(=O)O1 (stereo not given) | -1.06% (inactive) | –
CCCCN(CCCC)C(=S)S | -2.28% (inactive) | –
CN1C[C@H](CNC(=O)OCc2ccccc2)C[C@@H]2c3cccc4c3c(cn4C)C[C@H]21 | 8.07% [at 42.5 µM] (inactive) | –
COc1cc(OC)c(OC)cc1C=O | 29.7% (inactive) | –
CC(Cc1ccccc1)NCCn1cnc2c1c(=O)n(C)c(=O)n2C (stereo not given) | 0.549% (inactive) | –
CC(C)(Cl)[N+](=O)[O-] | 0.562% (inactive) | –

SMILES | activation | Potency
NCC(CC(=O)O)c1ccc(Cl)cc1 (stereo not given) | -1.8% [at 0.349 µM] (inactive) | –
NC1=NC(=O)C(c2ccccc2)O1 (stereo not given) | 0.0752% [at 42.5 µM] (inactive) | –
OP(O)c1ccccc1 | 0.163% (inactive) | –
CCO[C@H]1O[C@@H]2OC3(C)CC[C@H]4[C@H](C)CC[C@@H]([C@H]1C)[C@@]24OO3 | -0.907% [at 42.5 µM] (inactive) | –
CCCCCOC(=O)c1ccccc1C(=O)OCCCCC | – | inactive
CN(C)C(=O)Oc1cc(OC(=O)N(C)C)cc(C(O)CNC(C)(C)C)c1 (stereo not given) | -0.6% [at 42.5 µM] (inactive) | –
FC(F)(F)c1cccc(C2=CCN(CCc3ccc4ccccc4c3)CC2)c1 | 2.36% [at 42.5 µM] (inactive) | –
Cc1nnc(-c2ccccc2)c(=O)n1N | -3.18% (inactive) | –
O=CC(Br)(Br)Br | -1.51% (inactive) | –
CCc1cc2c(s1)-n1c(C)nnc1CN=C2c1ccccc1Cl | 2.27% [at 42.5 µM] (inactive) | –
C=CCN1CC[C@]23c4c5ccc(O)c4O[C@H]2C(=O)CC[C@@]3(O)[C@H]1C5 | -0.673% [at 42.5 µM] (inactive) | –
COP(N)(=S)Oc1ccccc1C(=O)OC(C)C (stereo not given) | 0.769% (inactive) | –
BrCCCBr | -0.692% (inactive) | –
COCCOCCO | -2.16% (inactive) | –
Cc1cc(C)cc(OP(=O)(Oc2cc(C)cc(C)c2)Oc2cc(C)cc(C)c2)c1 | 0.301% (inactive) | –
CCOC(=O)CCl | -0.193% (inactive) | –
CCOP(=S)(OCC)Oc1ccc(Cl)cc1Cl | 0.622% (inactive) | –
CC(=O)[O-].CC(=O)[O-].O.O.[Cd+2] | 7.44% (inactive) | –
COc1cccc2c1C(=O)c1c(O)c3c(c(O)c1C2=O)C[C@@](O)(C(=O)CO)CC3OC1CC(N2CCOC(OC)C2)C(O)C(C)O1 (stereo not given in full) | -4.87% [at 42.5 µM] (inactive) | –
N#CN=C1SCCN1Cc1ccc(Cl)nc1 | 0.299% (inactive) | –
